Dicer processing – human Dicer pre-microRNA cleavage inhibition | 47,000 compounds, 6% hits | z-score at 25 µM | cat-ELCCA pre-miR-21 Dicer processing, chemiluminescence; active compounds read high | Q9UPY3; in the data active means z-score above about 3, passing the limit was not always enough;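 further: plate controls were vehicle for no effect and no enzyme for full effect; higher signal means more uncleaved substrate so more Dicer inhibition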
Target sequence (Q9UPY3 whole entry, looked up): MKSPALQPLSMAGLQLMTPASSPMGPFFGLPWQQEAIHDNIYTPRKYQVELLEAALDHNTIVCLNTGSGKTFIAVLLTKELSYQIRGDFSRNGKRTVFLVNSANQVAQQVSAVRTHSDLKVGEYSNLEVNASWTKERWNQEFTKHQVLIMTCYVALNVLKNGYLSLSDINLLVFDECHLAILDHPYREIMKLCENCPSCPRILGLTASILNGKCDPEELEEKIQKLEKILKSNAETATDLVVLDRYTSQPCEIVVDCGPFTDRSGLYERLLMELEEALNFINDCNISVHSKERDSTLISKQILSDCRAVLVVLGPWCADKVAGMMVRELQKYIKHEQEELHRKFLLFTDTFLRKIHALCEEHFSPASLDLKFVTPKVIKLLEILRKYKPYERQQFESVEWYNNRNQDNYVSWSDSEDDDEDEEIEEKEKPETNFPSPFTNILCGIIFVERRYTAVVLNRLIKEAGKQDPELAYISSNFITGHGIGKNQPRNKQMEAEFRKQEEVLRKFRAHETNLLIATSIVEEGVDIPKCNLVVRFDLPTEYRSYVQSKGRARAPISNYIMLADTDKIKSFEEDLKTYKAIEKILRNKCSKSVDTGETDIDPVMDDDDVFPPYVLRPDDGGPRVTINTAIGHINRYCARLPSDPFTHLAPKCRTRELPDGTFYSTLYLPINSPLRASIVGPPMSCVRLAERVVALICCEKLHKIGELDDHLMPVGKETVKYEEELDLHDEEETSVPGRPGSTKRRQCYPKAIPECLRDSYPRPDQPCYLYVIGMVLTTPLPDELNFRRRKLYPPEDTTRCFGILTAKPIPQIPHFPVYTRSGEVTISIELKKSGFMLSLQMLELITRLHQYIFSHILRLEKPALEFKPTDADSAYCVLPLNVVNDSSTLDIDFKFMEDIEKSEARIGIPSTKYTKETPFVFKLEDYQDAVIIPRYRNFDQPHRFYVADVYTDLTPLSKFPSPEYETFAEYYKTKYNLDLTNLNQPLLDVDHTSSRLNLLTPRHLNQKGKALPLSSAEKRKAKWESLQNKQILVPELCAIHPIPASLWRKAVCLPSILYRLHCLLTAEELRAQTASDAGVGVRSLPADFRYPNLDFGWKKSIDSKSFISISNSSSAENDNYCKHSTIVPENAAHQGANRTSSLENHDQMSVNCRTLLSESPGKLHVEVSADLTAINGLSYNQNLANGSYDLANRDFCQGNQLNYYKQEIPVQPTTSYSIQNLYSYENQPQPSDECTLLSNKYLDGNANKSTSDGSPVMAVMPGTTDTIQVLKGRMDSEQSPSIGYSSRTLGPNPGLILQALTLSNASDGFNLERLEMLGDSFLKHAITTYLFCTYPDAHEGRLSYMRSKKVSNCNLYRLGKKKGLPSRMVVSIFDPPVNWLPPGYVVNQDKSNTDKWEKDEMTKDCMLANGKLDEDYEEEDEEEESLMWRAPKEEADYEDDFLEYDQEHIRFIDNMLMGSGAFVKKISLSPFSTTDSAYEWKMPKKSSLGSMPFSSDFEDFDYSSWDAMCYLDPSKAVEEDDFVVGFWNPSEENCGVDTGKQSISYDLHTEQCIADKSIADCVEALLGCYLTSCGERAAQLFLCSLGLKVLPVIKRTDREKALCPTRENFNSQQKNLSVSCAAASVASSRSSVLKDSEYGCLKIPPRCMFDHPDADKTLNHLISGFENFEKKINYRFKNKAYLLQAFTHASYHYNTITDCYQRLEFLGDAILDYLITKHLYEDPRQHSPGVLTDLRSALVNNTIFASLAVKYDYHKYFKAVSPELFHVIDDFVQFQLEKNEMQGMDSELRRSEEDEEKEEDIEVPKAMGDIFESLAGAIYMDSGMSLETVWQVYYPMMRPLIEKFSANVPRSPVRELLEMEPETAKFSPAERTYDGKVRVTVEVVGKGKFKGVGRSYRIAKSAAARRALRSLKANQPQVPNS
* marks the source's active call; other numbers are inactive results; ! = not confirmed by another sample. The full list was thinned out, with hits kept by preference.

SMILES	Dicer processing
Brc1ccc(-c2csc(Nc3ccncc3)n2)cc1	31.9
COC(=O)c1sc(N2C(=O)c3oc4ccc(C)cc4c(=O)c3C2c2ccc(O)cc2)nc1C (stereo unspecified)	0.05
O=C(c1cnn2c1NC(c1ccc(Br)cc1)CC2C(F)(F)F)N1CCOCC1 (stereo unspecified)	4.22*
CC1CCc2c(sc3nc(=S)[nH]c(NCc4ccccc4)c23)C1 (stereo unspecified)	-0.28
COc1cc(CN2CCN(Cc3ccc4c(c3)OCO4)CC2)cc(OC)c1	-0.86
Cc1ccc(/C(O)=C2\C(=O)C(=O)N(CCCN3CCOCC3)C2c2ccco2)cc1 (stereo unspecified)	3.3*
O=C(Oc1c(-c2ccccc2)c(=O)n2c3c(cccc13)CC2)c1cccs1	3.96*
CC(C)NC(=O)ONC(=O)c1csc(-c2cccnc2)n1	0.59
O=c1cc(O)c2sc3nc(-c4cccs4)cc(-c4ccc(Cl)cc4)c3c2[nH]1	0.46
Cc1ccc(C2C=C(c3ccc(Cl)cc3)Nc3nc(NS(C)(=O)=O)nn32)cc1 (stereo unspecified)	2.49
Cn1c(=O)c2c(nc(NCCCn3ccnc3)n2Cc2cccc3ccccc23)n(C)c1=O	-0.49
CCOc1ccc(-c2nc(C#N)c(N3CC(C)CC(C)C3)o2)cc1 (stereo unspecified)	-0.62
OC1(c2ccccc2)CCC2C1CCC2(O)c1ccccc1 (stereo unspecified)	0.4
COC(=O)C(Cc1ccc(F)cc1)(Cc1ccc(F)cc1)C(C)=O	-0.71
Oc1ccc(Cl)cc1Sc1cc(Cl)ccc1O	3.16*
Brc1ccc(-c2noc(CSc3nc4ccccc4[nH]3)n2)cc1	0.45
COC(=O)c1scc2c(OC)cc(C(F)(F)F)nc12	0.71
Cc1cccn2cc(CSc3cccc4cccnc34)nc12	-1.13
COc1ccccc1-c1nc(SCC(=O)c2ccccc2)n[nH]1	0.59
Brc1ccc(C2Nc3cccc4cccc(c34)N2)cc1	4.97*
NNC(=O)Cn1nnc(-c2ccccc2C(F)(F)F)n1	0.88
O=C(O)c1cccnc1C(=O)N1CCc2c([nH]c3ccccc23)C1C(F)(F)F (stereo unspecified)	0.23
CCCCN1C(=O)C2(/C(=C(/O)c3ccc(C)cc3)C(=O)C(=O)N2CCCN(C)C)c2ccccc21 (stereo unspecified)	1.8
CCO/C=C1\SC(=S)N(CCc2ccc(OC)c(OC)c2)C1=O	1.16
Cc1cccc(N2C(=O)C3C(C4=C(O)c5ccccc5C4=O)=NC(c4ccccn4)C3C2=O)c1 (stereo unspecified)	-0.74
SMILES	Dicer processing
CCOC(=O)Cn1c(=O)n(CC(=O)OCC)c2ccccc21	-1.06
COC(=O)Cn1cc(C(=O)C2CCCCC2)c2ccccc21	-0.91
COc1ccc(C2CC(=O)C3=C(C2)Nc2ccccc2NC3c2ccc(OC(C)=O)cc2)cc1OC (stereo unspecified)	-0.1
CC1(C(=O)O)NCCc2c1[nH]c1ccccc21 (stereo unspecified)	1.51
CCOC(=O)C1=C(C)Nc2nnnn2C1c1ccccn1 (stereo unspecified)	2.26
O=C(NCc1ccccc1)c1sc2sccc2c1Cl	0.32
COC(=O)Cc1nc(Nc2ccccc2)sc1C	-0.11
CCOc1ccc(-c2n[nH]c(C)c2Oc2ccc(F)cc2)c(O)c1	2.3
CCOC(=O)c1oc2ccc(OC)cc2c1CSc1ccccn1	3.97*
COc1ccc(Br)cc1[C@@H]1Nc2ccc(C(=O)O)cc2[C@@H]2C=CC[C@@H]21	1.06
CCOc1ccc(C(=O)Cn2c(C)[n+](C)c3ccccc32)cc1	-1.21
CC1(C)NC(=O)N(CC(O)CN(Cc2ccccc2)Cc2ccccc2)C1=O (stereo unspecified)	3.02*
COc1ccc(OC)c(NC(=O)CCC(=O)O)c1	4.95*
CC(CN1c2ccccc2Sc2ccccc21)N(C)C (stereo unspecified)	3.8*!
CCc1ccc(C(=O)CC2(O)C(=O)Nc3c(C)cccc32)cc1 (stereo unspecified)	0.33
O=c1c2c(N3CCCCC3)cc(N3CCCCC3)nc2n(-c2ccccc2)c(=O)n1-c1ccccc1	0.74
Cc1cc(NS(=O)(=O)N2CCC(C)CC2)no1	-1.42
CCCc1n(CC(O)COc2ccc(F)cc2)c2ccccc2[n+]1C (stereo unspecified)	3.67*
CCOCC(=O)Nc1cc(C)on1	3.14*
CCCSC1=C(C#N)C(c2ccc(Cl)cc2)CC(=O)N1 (stereo unspecified)	1.13
COc1ccc(NC(=O)c2cc3nc(-c4ccco4)cc(C(F)(F)F)n3n2)cc1OC	-0.42
O=C(CCc1ccccc1)NC1CCSC1=O (stereo unspecified)	0.1
CC(C)(C)NNC(=S)Nc1cccc(F)c1	-0.44
CCCCCC(=O)n1c2ccc(F)cc2c2nc3ccccc3nc21	-0.53
O=C(CSc1nc2ccccc2nc1N1CCCCC1)NCC1CCCO1 (stereo unspecified)	3.11*
O=C(CC1(O)C(=O)N(CN2CCCCC2)c2ccc(Br)cc21)c1ccc(Cl)cc1 (stereo unspecified)	-0.38
CCCc1nnc2n1C(C)(C)Cc1ccccc1-2	1.05
Cc1ccc(C)c(OCCn2cc(C(=O)C3CC3)c3ccccc32)c1	0.54
N#Cc1c(Cl)cccc1NC1CCSC1 (stereo unspecified)	-0.1
